# CYP2C19 activ: increases human CYP2C19 enzyme activity | P33261 | recombinant CYP2C19, luciferin-H EGE luminescence; stronger effect = higher value; 0 = fully inhibited enzyme, 1 = untreated enzyme | activation factor at 5 µM | 96,000 tested, under 10 active;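 active means activation factor of at least 2 at 5 µM in the primary screen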;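 further: 0 = wells with 2.5 mM tranylcypromine and 1 = vehicle-only wells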
# Target sequence (P33261 whole entry, looked up): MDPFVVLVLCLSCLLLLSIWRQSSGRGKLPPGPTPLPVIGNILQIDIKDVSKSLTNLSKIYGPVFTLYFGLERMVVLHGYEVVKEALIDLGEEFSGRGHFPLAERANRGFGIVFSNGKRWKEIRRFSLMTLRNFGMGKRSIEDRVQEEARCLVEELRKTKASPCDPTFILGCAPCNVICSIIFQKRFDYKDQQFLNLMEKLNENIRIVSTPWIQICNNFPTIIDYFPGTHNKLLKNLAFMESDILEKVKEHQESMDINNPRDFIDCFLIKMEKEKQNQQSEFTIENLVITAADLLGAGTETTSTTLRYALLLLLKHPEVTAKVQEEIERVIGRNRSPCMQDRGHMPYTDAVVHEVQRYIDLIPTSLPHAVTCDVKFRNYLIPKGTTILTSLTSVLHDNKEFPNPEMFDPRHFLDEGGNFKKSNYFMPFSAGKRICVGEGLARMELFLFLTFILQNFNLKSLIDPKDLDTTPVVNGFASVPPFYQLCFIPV
# CYP2C9 inh: inhibitors of human CYP2C9; P11712; CYP2C9 Supersomes, luciferin-H conversion, luminescence; inhibition, % at 5 µM; actives 20% (n = 96,000); AID 777;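 active means blocking of liver enzyme CYP2C9 beyond about 50% at 5 µM, limit read from the data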
# sEH act: soluble epoxide hydrolase (human) activation; P34913; purified human sEH enzymatic activity, activator screen; activation, % at 2 µM; actives 0.04% (n = 91,000); AID 717; in the data active means activation above about 37%
# sEH inhibitor: inhibitors of human soluble epoxide hydrolase; P34913; recombinant human sEH enzymatic activity assay; inhibition, % at 2 µM; actives 0.34% (n = 91,000); AID 707; in the data active means inhibition above about 80%
# CYP2C9 act: CYP2C9 (human) activation; P11712; recombinant CYP2C9, luciferin-H conversion, luminescence; stronger effect = higher value; factor 1 = untreated enzyme, 0 = blocked; activation factor at 5 µM; actives 1.4% (n = 96,000);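 active means activation factor of 2 or more for CYP2C9 at a 5 µM dose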;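 further: 0 = sulfaphenazole-blocked wells and 1 = vehicle-only wells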
# CYP2C19 inhib: inhibitors of human CYP2C19; P33261; CYP2C19 Supersomes, luciferin-H EGE luminescence, 30 min; actives 21% (n = 96,000); inhibition, % at 5 µM; AID 778;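 active means CYP2C19 inhibition above a set limit at 5 µM in the primary screen, cut at about 50% in these data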;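 further: plate controls were negative control wells for no effect and 2.5 mM tranylcypromine positive control for full effect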
# The depositor's hits bear a star; / = no result shown. A selection: hits, their analogues and other compounds. The true share with any hit is near 27%.
SMILES,CYP2C19 activ,CYP2C9 inh,sEH act,sEH inhibitor,CYP2C9 act,CYP2C19 inhib
CCCOC(=O)c1ccc(NC(=O)CSC2=Nc3ccccc3C3CC=NN23)cc1 (configuration not stated),0.5,80.4*,-4.6,3.8,0.2,51.6*
COc1ccc(C2CC(=O)c3c(C)nc(N4CCN(c5ccccc5)CC4)nc3C2)cc1 (configuration not stated),0.8,42.0,/,/,0.6,21.4
CCCCC(=O)Nc1nc(C)c(-c2csc(Nc3ccccc3OC)n2)s1,0.9,40.8,-16.2,16.8,0.6,9.7
O=C(CCC(=O)c1cccs1)OCC(=O)c1ccc(Cl)s1,0.6,24.9,/,/,0.8,44.4
O=C(CSc1nnc(CCc2nc3ccccc3[nH]2)n1-c1ccccc1)NCc1ccco1,0.7,75.4*,21.4,-21.2,0.2,30.7
Cc1ccc(C(O)c2nc3ccccc3n2C(C)C)cc1 (configuration not stated),0.1,47.8,-10.1,12.5,0.5,92.2*
COCCNC(=O)c1cn(C)c2ccc(S(=O)(=O)N(C)C3CCCCC3)cc2c1=O,0.9,32.4,/,/,0.7,8.4
Cc1cc(C)c(C#N)c(N2CCN(Cc3ccccc3)CC2)n1,0.4,50.1*,10.2,-11.6,0.5,61.5*
Cc1c(C(=O)O)oc2ccc(S(=O)(=O)NCc3ccc4c(c3)OCO4)cc12,1.1,36.0,-2.6,1.4,0.6,-12.9
Fc1ccc(OCc2nc(-c3ccc(Br)o3)no2)c(F)c1,0.1,27.4,-6.6,4.2,0.7,94.4*
CSC1=NCCN1C(=O)c1ccc2c(c1)OCO2,0.9,5.4,9.7,-6.5,0.9,10.3
Cc1cc(NC(=O)CSc2c(C)[nH]c3ccccc23)no1,0.3,-22.8,/,/,1.2,65.7*
Fc1ccc2[nH]c3c(N4CCN(c5ccccc5)CC4)ncnc3c2c1,1,5.3,/,/,0.9,-1.0
CCCCSc1nc(C)cc(SCC(=O)N/N=C/c2cccc(OC)c2O)n1,0.7,64.3*,-11.4,12.1,0.4,33.2
O=C(CSc1nnnn1C1CCCCC1)N1CCCC1,1,-8.1,3.3,-4.1,1.1,-1.2
CC(=O)c1cccc(-n2nnnc2SCC(=O)Nc2ccccc2N2CCCCC2)c1,0,87.4*,7.4,-6.6,0.1,96.0*
COC(=O)C1Cc2c([nH]c3ccccc23)CN1 (configuration not stated),0.3,-9.2,13.6,-13.4,1.1,71.1*
Cc1noc(C)c1COc1ccc(C(=O)OCc2nnc(-c3ccc(Cl)cc3)o2)cc1,0.2,95.1*,-1.1,1.6,0,78.7*
CC(=O)Nc1ccc(S(=O)(=O)Nc2ccc(N3CCOCC3)cc2)cc1,0.1,40.0,/,/,0.6,90.0*
Cc1ccc2nc(NC(=O)C3CCCN(S(=O)(=O)c4cccc5nsnc45)C3)sc2c1 (configuration not stated),0.5,51.7*,4.1,-3.3,0.5,49.5
Cc1ccc(/C=N/n2cnc3sc(-c4ccccc4)cc3c2=O)o1,1,3.4,-5.9,6.2,1,1.6
O=C(CC(C(=O)O)C1CCCO1)NCc1ccccc1 (configuration not stated),1.2,-18.4,/,/,1.2,-17.0
O=c1c2c(ncn1CCO)nc1n2CCC1,/,/,-9.3,9.2,/,/
CCc1ccc2c(CN3CCN(S(=O)(=O)c4ccc5c(c4)OCCO5)CC3)cc(=O)oc2c1,0.5,53.4*,-3.7,5.7,0.5,46.0
CSC1=C(C#N)C(c2ccc3c(c2)OCO3)C2=C(CCCC2=O)N1 (configuration not stated),/,/,2.8,-2.5,/,/
SMILES,CYP2C19 activ,CYP2C9 inh,sEH act,sEH inhibitor,CYP2C9 act,CYP2C19 inhib
CCOC(=O)C1=C(C)C(c2ccccc2O)NC(=O)N1 (configuration not stated),0.8,25.7,5.8,-8.3,0.7,23.3
CCOC(=O)c1c(C)oc(NC(=O)COc2ccc(Cl)cc2C)c1C#N,0.9,56.3*,/,/,0.4,13.2
CN(C)S(=O)(=O)c1ccc(NC(=O)N2CCN(c3ccccc3Cl)CC2)cc1,1,-4.6,-70.5,71.1,1,-0.9
COCCNC(=O)c1cc(-c2cccnc2)nc2ccc(Br)cc12,1,21.3,-11.0,10.9,0.8,3.7
c1ccc(-c2ccc(-c3cnc4n3CCCCC4)cc2)cc1,0.6,65.9*,-4.4,5.7,0.3,39.8
Cc1ccc(/C=C2\Sc3ccccc3C2=O)s1,0.1,75.0*,14.2,-9.6,0.3,93.7*
COCCN(C(=O)CNC(=O)c1cccs1)C(C(=O)NC1CCCC1)c1cccs1 (configuration not stated),0.4,47.0,/,/,0.5,55.7*
CCc1ccc(CN2CC(C(=O)O)CC2=O)cc1 (configuration not stated),0.6,-18.9,-20.0,21.5,1.2,43.3
O=C1NCCCC1C(=O)Nc1ccccn1 (configuration not stated),1,1.7,1.6,-2.1,1,2.6
O=C(CN(Cc1ccco1)C(=O)CNS(=O)(=O)c1ccc(F)cc1)NCc1ccc(F)cc1,1,-2.6,/,/,1,-2.7
O=C(NCCc1ccccc1)c1cccnc1N1CCCCCC1,0.3,60.7*,10.9,-9.8,0.4,72.4*
CCOC(=O)c1c(N)sc2c(O)c(Br)ccc12,0.7,72.8*,-15.0,14.6,0.3,30.4
CCCNC(=O)C(=O)NCCC1=CCCCC1,0.5,10.5,5.7,-6.3,0.9,54.4*
Cc1cc(Nc2ccccc2F)n2ncnc2n1,1,3.8,/,/,1,-3.1
CC1SCCN1S(=O)(=O)c1ccc2ccccc2c1 (configuration not stated),/,/,11.6,-9.1,/,/
Cc1cc(C)n(-c2nnc(C)n2/N=C/c2ccccc2O)n1,0.8,9.3,-5.7,8.2,0.9,16.1
COC(=O)c1[nH]c2ccc(C)cc2c1NC(=O)CN1CCCc2ccccc21,0.8,84.9*,0.7,3.5,0.2,22.9
C=CCC(c1ccccc1F)N(CCN1CCOCC1)C(=O)Nc1cccc(Cl)c1 (configuration not stated),0.7,86.6*,9.1,-10.1,0.1,31.2
Cc1ccc2cccc(NC(=S)NC(=O)c3ccccc3)c2n1,0.8,-168.0,-3.8,3.4,2.7*,16.0
CC(=O)c1ccc(OCCCC(=O)OCc2nnc(-c3ccc(Cl)cc3)o2)cc1,0.6,-100.9,0.0,0.2,2*,35.8
COC(=O)c1cn(-c2ccc(Cl)cc2)c(=O)c2ccccc12,0.3,74.5*,5.4,-3.9,0.3,69.2*
CC(C)Cn1c(CCCNC(=O)c2ccc(F)cc2)nc2ccccc21,0.8,5.7,-4.9,7.0,0.9,22.6
CC(C)CCNC(=O)NC(=O)Cn1cc(C(F)(F)F)ccc1=O,0.6,34.6,-9.5,9.0,0.7,38.4
COc1cccc(NC(=O)CSc2nnc(-c3ccoc3C)n2-c2ccccc2)c1,0.7,59.1*,7.3,-13.6,0.4,32.6
Cc1cccc(NC(=O)CS(=O)(=O)c2cn(C)c3ccccc23)c1C,0.6,-73.8,/,/,1.7,39.5

# From PubChem
